In assay [1] the target is Rap guanine nucleotide exchange factor 3 (Homo sapiens) (UniProt O95398). Briefly: Confirmatory qHTS for antagonist of cAMP-regulated guanine nucleotide exchange factor 3 (EPAC1) (AID 1645880).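 Also: plate controls were DMSO only for no effect and full effect of the ATA control for full effect; nearly all actives have a fitted effect of over 55% in size.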 The settings on record: EPAC1 Rap1B-BODIPY-GDP exchange, fluorescence; activity, negative = inhibition: at 115 µM (top of the series). Summed up:
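Released BODIPY-GDP fluoresces less than Rap1-bound BODIPY-GDP; the signal is followed at 480/540 nm at 5-min intervals over 30 min, after 5 min at room temperature. Reactions contain 100 nM EPAC1, 250 nM RAP1B-BODIPY-GDP and 50 uM GDP; results are normalized to ATA and DMSO.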
A general note: In qHTS, concentration-response curves come from the screen itself.

The target in assay [2] is Rap guanine nucleotide exchange factor 4 (Homo sapiens) (UniProt Q8WZA2). Put plainly: Confirmatory qHTS for agonist of cAMP-regulated guanine nucleotide exchange factor 4 (EPAC2) (AID 1645884).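 Also: nucleotide exchange releases bodipy-GDP from Rap1 and this lowers its fluorescence; nearly all actives have a fitted effect of over 65% in size.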 Also: potency is read from the fitted curve at half-maximal effect. As to activation: % is scaled to controls: 0 for no effect and ±100 for the full control effect.
Chain of Rap guanine nucleotide exchange factor 4 (Homo sapiens) (Q8WZA2 whole entry, looked up): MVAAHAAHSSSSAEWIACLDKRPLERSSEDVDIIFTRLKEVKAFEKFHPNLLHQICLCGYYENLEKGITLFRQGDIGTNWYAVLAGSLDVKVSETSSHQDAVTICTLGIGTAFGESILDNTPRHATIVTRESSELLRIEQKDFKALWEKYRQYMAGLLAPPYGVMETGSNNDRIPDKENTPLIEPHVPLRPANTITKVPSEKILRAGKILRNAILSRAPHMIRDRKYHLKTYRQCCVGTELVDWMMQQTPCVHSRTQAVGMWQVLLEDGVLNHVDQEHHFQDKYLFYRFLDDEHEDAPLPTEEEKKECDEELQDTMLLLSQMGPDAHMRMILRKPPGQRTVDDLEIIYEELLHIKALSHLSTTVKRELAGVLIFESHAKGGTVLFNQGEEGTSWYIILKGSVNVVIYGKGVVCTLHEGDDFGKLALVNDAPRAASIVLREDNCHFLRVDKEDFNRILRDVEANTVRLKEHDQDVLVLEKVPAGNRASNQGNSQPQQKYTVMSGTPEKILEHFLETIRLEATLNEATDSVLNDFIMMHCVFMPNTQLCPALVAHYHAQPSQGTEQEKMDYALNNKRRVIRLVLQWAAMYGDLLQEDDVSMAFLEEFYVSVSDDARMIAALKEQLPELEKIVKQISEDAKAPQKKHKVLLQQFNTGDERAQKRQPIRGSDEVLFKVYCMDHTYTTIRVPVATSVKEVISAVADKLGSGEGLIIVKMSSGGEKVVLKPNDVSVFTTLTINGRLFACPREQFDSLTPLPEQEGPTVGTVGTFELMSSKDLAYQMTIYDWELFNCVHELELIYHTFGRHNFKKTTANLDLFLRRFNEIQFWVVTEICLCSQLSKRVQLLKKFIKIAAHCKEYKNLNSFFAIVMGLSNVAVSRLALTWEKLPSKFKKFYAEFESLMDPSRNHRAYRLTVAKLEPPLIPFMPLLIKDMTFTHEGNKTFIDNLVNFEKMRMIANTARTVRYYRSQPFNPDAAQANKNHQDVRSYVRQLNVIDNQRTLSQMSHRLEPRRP
The target is the same in assay [3]. Briefly: Confirmatory qHTS for antagonist of cAMP-regulated guanine nucleotide exchange factor 4 (EPAC2) (AID 1645885). Also: nearly all actives have a fitted effect of over 25% in size. Also: potency is read from the fitted curve at half-maximal effect. As to activity change, negative = inhibition: % is scaled to controls: 0 for no effect and ±100 for the full control effect.
Assay [4] addresses Rap guanine nucleotide exchange factor 3 (Homo sapiens) (UniProt O95398). Put plainly: Counterscreen qHTS for antagonist of cAMP-regulated guanine nucleotide exchange factor 3 (EPAC1) (AID 1645888). Also: % of control where 0% means no effect. Summed up: (§1)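 Rap1B–BODIPY-GDP (250 nM) with 50 uM GDP; compounds pin-transferred to 9.74 nM–152 uM final (activator) or from 7.32 nM upwards (inhibitor). Fluorescence Ex/Em 480/540 nm read at 5 and 30 min, then after adding cAMP or buffer, at room temperature.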
(A counterscreen serves to expose hits that act by an unwanted route or on another target.)

The target is the same in assay [5]. Put plainly: Counterscreen qHTS for agonist of cAMP-regulated guanine nucleotide exchange factor 3 (EPAC1) (AID 1645889). Also: nearly all actives have a fitted effect of over 40% in size. Also: potency is read from the fitted curve at half-maximal effect. As to activation: % of control where 0% means no effect. The gist of the method:
as §1

The target in assay [6] is Tumor susceptibility gene 101 protein (Homo sapiens) (UniProt Q99816). Put plainly: qHTS Assay for Iinhibitors of HIV-1 Budding by Blocking the Interaction of PTAP/TSG101: Hit Validation (AID 651600). Also: nearly all actives have a fitted effect of over 70% in size. Also: potency is read from the fitted curve at half-maximal effect. As to activity change, negative = inhibition: % is scaled to controls: 0 for no effect and ±100 for the full control effect. Summed up: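 FITC-PTAP peptide (50 nM final) binding to Tsg101 binding domain (10 uM final) was measured by polarization after 20 min at r.t. with compounds, in 10 mM HEPES pH 7.5 buffer with 0.15 M NaCl and 0.01% Tween 20.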
Chain of Tumor susceptibility gene 101 protein (Homo sapiens) (Q99816 whole entry, looked up, the tested form may be a part): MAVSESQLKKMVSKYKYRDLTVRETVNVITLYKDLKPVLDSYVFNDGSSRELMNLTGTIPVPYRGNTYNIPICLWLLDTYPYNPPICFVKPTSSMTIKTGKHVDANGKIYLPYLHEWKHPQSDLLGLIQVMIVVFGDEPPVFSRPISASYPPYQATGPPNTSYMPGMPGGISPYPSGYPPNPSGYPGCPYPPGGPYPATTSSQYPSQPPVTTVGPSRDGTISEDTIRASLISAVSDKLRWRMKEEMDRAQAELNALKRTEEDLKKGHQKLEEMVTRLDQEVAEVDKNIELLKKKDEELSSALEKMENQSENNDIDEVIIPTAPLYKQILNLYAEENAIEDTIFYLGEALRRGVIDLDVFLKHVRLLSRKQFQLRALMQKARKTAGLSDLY

A short description of assay [7]: Stat Signaling Pathway (AID 446; active = well fitted curve in either direction with a large enough effect, not every such curve was filed as active;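 also: ME-180 cervical cancer cells given 40 pM IL-6 alongside compound; SIE-controlled beta-lactamase reporter measured as 460/530 nm FRET emission ratio; % is scaled to controls: 0 for no effect and ±100 for the full control effect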). Summed up:
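Emission at 460 and 530 nm (excitation 405 nm) reports SIE-controlled beta-lactamase in ME-180 cells. Cells received compound with 40 pM IL-6 for 5 hrs at 37 C; data scaled between 300 pM IL-6 and 125 nM JAK-inhibitor controls.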

The target of assay [8] is Glucocorticoid receptor (Homo sapiens) (UniProt P04150). Briefly: GR-GFP Redistribution (AID 450;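 active = compounds whose dose series gives a full or clear partial fitted curve of increased nuclear translocation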; also: potency is read from the fitted curve at half-maximal effect). The settings on record: U2OS GR-GFP nuclear translocation, laser cytometry, 2 h.
Chain of Glucocorticoid receptor (Homo sapiens) (P04150 whole entry, looked up): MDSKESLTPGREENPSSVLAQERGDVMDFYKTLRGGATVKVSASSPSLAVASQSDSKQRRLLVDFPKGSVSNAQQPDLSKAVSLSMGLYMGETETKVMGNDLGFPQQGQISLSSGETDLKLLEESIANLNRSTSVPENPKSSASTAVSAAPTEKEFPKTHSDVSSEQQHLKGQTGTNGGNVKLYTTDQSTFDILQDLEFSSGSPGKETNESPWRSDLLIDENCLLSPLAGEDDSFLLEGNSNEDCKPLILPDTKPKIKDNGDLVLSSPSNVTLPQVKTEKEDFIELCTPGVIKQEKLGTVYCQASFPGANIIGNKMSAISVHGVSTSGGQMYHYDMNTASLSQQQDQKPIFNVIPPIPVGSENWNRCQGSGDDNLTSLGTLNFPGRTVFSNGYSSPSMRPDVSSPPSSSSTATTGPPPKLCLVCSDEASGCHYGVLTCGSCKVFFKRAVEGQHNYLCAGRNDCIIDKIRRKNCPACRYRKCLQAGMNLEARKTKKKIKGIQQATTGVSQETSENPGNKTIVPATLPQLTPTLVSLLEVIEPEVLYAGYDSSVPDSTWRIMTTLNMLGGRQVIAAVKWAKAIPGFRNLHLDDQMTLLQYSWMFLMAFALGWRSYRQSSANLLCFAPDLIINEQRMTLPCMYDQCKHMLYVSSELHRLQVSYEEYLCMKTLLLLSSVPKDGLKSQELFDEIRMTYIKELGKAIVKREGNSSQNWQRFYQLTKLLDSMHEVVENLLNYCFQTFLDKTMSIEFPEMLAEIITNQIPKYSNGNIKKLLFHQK

A number with no mark means an inactive call. Records with an inconclusive call do not appear. Activity calls are given as the source filed them. Unless noted, calls follow the shape of the dose curve; as a rule, active = well fitted curve in the direction sought with a large enough effect; inconclusive = small, poorly fitted or top-dose-only effect, or another doubt; inactive = no such curve, though single readings can be large; an effect the other way counts as inactive or inconclusive. Some results are limits rather than exact numbers.

Chain of Rap guanine nucleotide exchange factor 3 (Homo sapiens) (O95398 whole entry, looked up): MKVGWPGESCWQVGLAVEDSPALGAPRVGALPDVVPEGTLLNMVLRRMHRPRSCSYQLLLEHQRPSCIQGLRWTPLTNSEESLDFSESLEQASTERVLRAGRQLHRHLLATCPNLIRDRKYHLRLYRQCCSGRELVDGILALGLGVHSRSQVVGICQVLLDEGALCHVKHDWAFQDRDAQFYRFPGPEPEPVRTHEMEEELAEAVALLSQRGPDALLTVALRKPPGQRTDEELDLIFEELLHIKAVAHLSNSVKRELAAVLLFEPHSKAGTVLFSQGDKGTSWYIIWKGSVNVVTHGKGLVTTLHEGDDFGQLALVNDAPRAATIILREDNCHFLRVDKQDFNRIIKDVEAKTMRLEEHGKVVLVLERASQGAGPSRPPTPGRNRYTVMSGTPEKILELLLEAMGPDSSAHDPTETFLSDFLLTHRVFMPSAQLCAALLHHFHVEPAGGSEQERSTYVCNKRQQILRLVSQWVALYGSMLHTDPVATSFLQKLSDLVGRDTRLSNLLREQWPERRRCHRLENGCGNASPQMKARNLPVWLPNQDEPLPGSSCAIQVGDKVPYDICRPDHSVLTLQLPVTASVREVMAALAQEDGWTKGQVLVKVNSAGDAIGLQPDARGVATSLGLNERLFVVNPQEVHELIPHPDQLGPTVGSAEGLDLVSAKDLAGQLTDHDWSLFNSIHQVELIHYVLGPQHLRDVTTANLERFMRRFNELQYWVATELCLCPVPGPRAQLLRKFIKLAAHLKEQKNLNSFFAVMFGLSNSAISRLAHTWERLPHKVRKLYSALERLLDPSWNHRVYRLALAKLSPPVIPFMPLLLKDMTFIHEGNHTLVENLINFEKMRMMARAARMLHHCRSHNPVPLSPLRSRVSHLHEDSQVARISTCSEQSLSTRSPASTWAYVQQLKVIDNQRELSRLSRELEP

`CC(C)(C)CNC(=O)c1cccc2c1C(=O)c1ccc(-c3cc4ccccc4o3)cc1S2(=O)=O`: the Potency result in assay [1], in assay [3], in assay [4] and in assay [5] was “inactive” in each case. Besides, the Potency in assay [2] was 79.4 µM (active).
Consider `CCOc1cc(/C=C2\CCCc3c2nc2ccccc2c3C(=O)O)ccc1OC`, for which the Potency result in assay [1], in assay [3] and in assay [4] was “inactive” each time. In addition, the values for the Potency in assay [2] and in assay [5] were 112 µM (active) and 100 µM (active), respectively.
Regarding `Cc1ccc(-c2csc3ncnc(Nc4ccc(C(=O)O)cc4)c23)cc1`, the Potency entry in assay [1], in assay [2], in assay [3], in assay [4] and in assay [5] was “inactive” in each case.
As for `C(=C(c1ccccc1)c1ccccc1)c1ccccn1`, the Potency entry in assay [1], in assay [2], in assay [4] and in assay [5] was “inactive” each time. The Potency in assay [3] is 84.9 µM (active).
Take `CCCCCn1nc(-c2ccccc2)c2nc3ccccc3nc21`: the Potency result in assay [1] and in assay [3] was “inactive” in each case. The activation is 2.69% [at 17.1 µM, percent relative to cAMP agonist control] in assay [2] and 10.8% [at 30.8 µM] in assay [5]. In assay [4], the activity change, negative = inhibition is 19.6% [at 30.8 µM].
Regarding `O=C(Cc1nc2ccccc2[nH]c1=O)c1ccccc1`, the Potency entry in assay [1], in assay [3], in assay [4] and in assay [5] was “inactive” in each case. In addition, the Potency in assay [2] was 100 µM (active).
Take `Cc1cc2nc3c(=O)[nH]c(=O)[nH]c3nc2c([N+](=O)[O-])c1N`: the values for the Potency in assay [6], in assay [2] and in assay [5] were 13 µM (active), 100 µM (active) and 56.2 µM (active), respectively. The Potency entry in assay [1], in assay [3] and in assay [4] was “inactive” each time.
For `CN(Cc1cccs1)c1nc(-c2cccnc2)nc2ccccc12`, the Potency entry in assay [1] and in assay [3] was “inactive” each time. Besides, the activation is 12.1% [at 17.1 µM, percent relative to cAMP agonist control] in assay [2] and 51% [at 30.8 µM] in assay [5]. Besides, the activity change, negative = inhibition in assay [4] is -10.3% [at 30.8 µM].
With `O=c1oc2c3c4c(cc2c(C(F)(F)F)c1CCN1CCOCC1)CCCN4CCC3`, the call in assay [7] was inactive. Besides, the Potency in assay [8] is above 20.6 µM; in assay [2], 100 µM (active); in assay [5] it was 17.8 µM (active). In addition, the Potency result in assay [1], in assay [3] and in assay [4] was “inactive” throughout.
Take `Cc1n[nH]c(C)c1N1C(=O)c2cccc3c(N4CCCCCC4)ccc(c23)C1=O`: the Potency in assay [6] was 20.6 µM (active); in assay [2] it was 112 µM (active); in assay [5], 12.6 µM (active). Besides, the Potency entry in assay [1], in assay [3] and in assay [4] was “inactive” throughout.
For the molecule `O=C(c1ccco1)N1CCN(c2cc(=O)n(C3CCCCC3)c(=O)[nH]2)CC1`, the Potency entry in assay [1], in assay [2], in assay [3], in assay [4] and in assay [5] was “inactive” in each case.
Take `COc1cc(C2CC(=O)Oc3cc(C)cc(C)c32)cc(OC)c1OC` (stereo unspecified): the Potency result in assay [1], in assay [2], in assay [4] and in assay [5] was “inactive” in each case. In addition, the Potency in assay [3] was 1.51 µM (active).
On to `CC1=Nc2ccccc2/C1=C\c1nc(-c2ccccc2)oc1O`, for which the Potency entry in assay [1] and in assay [3] was “inactive” throughout. The activation in assay [2] is 7.61% [at 17.1 µM, percent relative to cAMP agonist control]; in assay [5], 18.1% [at 30.8 µM]. The activity change, negative = inhibition in assay [4] was -10.6% [at 30.8 µM].
On to `CCOc1cccc2sc(N3CCN(C(=O)C(C)(C)C)CC3)nc12`, for which the Potency result in assay [1], in assay [2] and in assay [5] was “inactive” in each case. The outcome in assay [3] is “inactive [at 12.7 µM]”.
For `CCN(CC)c1ccc(/C=C(\C#N)C(=O)c2ccc(Br)cc2)cc1`, the Potency entry in assay [6], in assay [1], in assay [3] and in assay [4] was “inactive” each time. Further, the Potency in assay [2] was 112 µM (active).
As to `Nc1ccc2c3c(cccc13)C(=O)N(c1ccccc1)C2=O`, the figures for the Potency in assay [6] and in assay [2] were 3.66 µM (active) and 100 µM (active), respectively. For the same molecule, the Potency entry in assay [1] and in assay [3] was “inactive” each time.
Turning to `CCOC(=O)C1=C(C)NC(SC)=C(C#N)C1CC(C)C` (stereo unspecified), the Potency entry in assay [1], in assay [2], in assay [3] and in assay [5] was “inactive” each time.
As for `CCC1(c2ccccc2)NC(=O)N(CC(=O)Nc2ccc(OC)nc2)C1=O` (stereo unspecified), the Potency in assay [6] was 18.3 µM (active). Also, the Potency entry in assay [1] and in assay [3] was “inactive” each time. The activation was 15.1% [at 17.1 µM, percent relative to cAMP agonist control] in assay [2] and 14.8% [at 30.8 µM] in assay [5]. Further, the activity change, negative = inhibition in assay [4] is -15.6% [at 30.8 µM].
As for `Oc1ccc2nnc3c(Br)cnn3c2c1`, the Potency in assay [6] is 16.3 µM (active); in assay [2], 112 µM (active). Moreover, the Potency entry in assay [1], in assay [3] and in assay [4] was “inactive” in each case.
As to `CCCn1c(O)c(N=Nc2ccc3ccccc3n2)c2ccccc21`, the Potency result in assay [6], in assay [1] and in assay [4] was “inactive” in each case. The figures for the Potency in assay [2] and in assay [3] were 100 µM (active) and 21.3 µM (active), respectively.
As for `COc1ccccc1NC(=O)c1sc2nc(Cc3ccccc3)cc(C(F)(F)F)c2c1N`, in assay [6], the Potency is 13 µM (active). In addition, the Potency entry in assay [1] and in assay [3] was “inactive” in each case. In addition, the activation in assay [2] was -0.606% [at 17.1 µM, percent relative to cAMP agonist control]. In assay [4], the activity change, negative = inhibition was -9.81% [at 30.8 µM].
Take `COc1ccc(C(C#N)=Cc2ccccc2OC)cc1`: the Potency entry in assay [1] is “inactive”. The activation in assay [2] was -1.43% [at 17.1 µM, percent relative to cAMP agonist control]. Moreover, the activity change, negative = inhibition in assay [4] is -8.61% [at 30.8 µM].
On to `Cc1ccccc1C(=O)O/N=C(\c1ccccc1)c1ccccn1`, for which the Potency entry in assay [1] was “inactive”. Also, in assay [2], the activation is 8.13% [at 17.1 µM, percent relative to cAMP agonist control]. For the same molecule, the activity change, negative = inhibition in assay [4] is 3.56% [at 30.8 µM].
For `Cc1ccc2oc(=O)n(Cc3ccccc3)c2c1`, the Potency result in assay [1] was “inactive”. Besides, the activation in assay [2] was 5.26% [at 17.1 µM, percent relative to cAMP agonist control]. Moreover, the activity change, negative = inhibition in assay [4] is 1.72% [at 30.8 µM].
